Source: PubChem BioAssay (NCATS)
Results filed as inconclusive are left out. Values without a mark were called inactive. The source made the active and inactive calls. Calls come from the whole dose curve; as a rule, active = well fitted cell-killing curve with a large enough effect; inconclusive = small, poorly fitted or top-dose-only effect; inactive = no such curve, though single readings can be large or run the other way.

Test: qHTS of pediatric cancer cell lines to identify multiple opportunities for drug repurposing: Confirmatory screen for TC32 cells (AID 1347118);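 note: cells exposed to compound for 48 h before the read; nearly all actives have a fitted effect of over 65% in size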
Settings: TC32 Ewing sarcoma cells viability qHTS; series mostly up to 45.9 µM; activity change, negative = cytotoxicity: at the top concentration
Text: Drug repurposing or repositioning has been offered as a strategy for drug development in oncology programs. This approach has special potential for childhood cancers and other rare or orphan diseases, where the expected return on new drug development has been a disincentive to pharmaceuticals.
In this project we exploit the poly-pharmacology of drugs to discover new indications via phenotypic screening of a panel of 19 well-characterized cell lines derived from solid tumors seen in children and adolescents. The goal is to identify approved drugs with previously unrecognized anticancer properties that has the potential to reveal new mechanisms and biological processes involved in carcinogenesis or drug resistance. We employed a titration-based paradigm (quantitative high-throughput screening or qHTS), where all compounds were tested at multiple concentrations for their effect on cell viability. Concentration-response curves (CRCs) were derived directly from the primary screen, and both potency and efficacy values were used to identify compounds with robust bioactivity profiles. We screened the NIH Chemical Genomics Center (NCGC) Pharmaceutical Collection (NPC) and Mechanism Interrogation Plate (MIPE) small molecule collections of approved and investigational compounds against these cell lines; and measured metabolically active cells after 48 hours of compound treatment as a proxy for cell viability.
Assay Submitter: Nathalia J. Martinez, National Center for Advancing Translational Sciences, National Institutes of Health, Rockville, MD, USA; email: natalia.martinez@nih.gov
[1] Shen, M et al. Quantitative high-throughput phenotypic screening of pediatric cancer cell lines identifies multiple opportunities for drug repurposing. Oncotarget 2017 Dec 19;9(4):4758-4772. PMID 29435139.
The cells were obtained from University of North Carolina (UNC), Pediatric Preclinical Testing Program (PPT), and Coriell Institute (CI).
qHTS cell viability assay:
Cells were assayed in growth media at a density of 500-1,000 cells/well. Five microliters of cells were dispensed into 1,536-well, white, solid-bottom, TC-treated plates (Greiner Bio One) using a multidrop dispenser and incubated at 37 degrees C, 5% CO2, under a humidified atmosphere for 5 hours. Twenty-three nanoliters of compounds and controls (neutral control DMSO or positive control bortezomib at final concentration of 2.3 uM) were subsequently transferred by Kalypsys pintool. For primary screens, the MIPE collection was tested at 11-point dilutions (final concentrations range from 0.78 nM to 46 µM) and the NPC collection at 8-point dilutions (final concentrations range from 0.59 nM to 46 µM). Compounds tested in follow-up screens were assayed at 11-point dilutions. Cells were incubated for 48 hours, followed by addition of 3 uL of CellTiter-Glo (Promega). After a 15min incubation at room temperature, samples were analyzed for luminescence intensity using a ViewLux High-throughput CCD imager equipped with clear filters.
% is set by controls: 0 for no effect and ±100 for the full control effect; potency is the fitted concentration of half-maximal effect.

Q: With `COc1cc2c(Oc3ccc(-c4cnc(Nc5ccc(F)cc5)n(C)c4=O)cc3F)ccnc2cc1OCCCN1CCOCC1` as the compound, how does the Potency read?
A: 2.93 µM (active)

Q: For `CCNC(=O)Nc1ccc2ncc(Nc3ccc(C)cc3)nc2n1`, which “activity change, negative = cytotoxicity” value is on record?
A: 6.72%

Q: Which Potency does the source give for `CNC(=O)c1c(F)cccc1Nc1nc(Nc2cc3c(cc2OC)CCN3C(=O)CN(C)C)nc2[nH]ccc12` here?
A: 0.522 µM (active)

Q: Which Potency does the source give for `CC=C1NC(=O)[C@H]2CSSCCC=C[C@H](CC(=O)N[C@H](C(C)C)C(=O)N2)OC(=O)[C@H](C(C)C)NC1=O` here?
A: 14.7 µM (active)

Q: For `O=c1[nH]nc(Sc2ncc([N+](=O)[O-])s2)n1-c1ccc2c(c1)OCCO2`, which Potency is on record?
A: 6.57 µM (active)

Q: For `OCCCNc1cc(-c2ccnc(Nc3cccc(Cl)c3)n2)ccn1`, which Potency is on record?
A: 0.165 µM (active)

Q: With `Nc1cc(C(F)(F)F)c(-c2cc(N3CCOCC3)nc(N3CCOCC3)n2)cn1` as the compound, how does the Potency read?
A: 4.14 µM (active)

Q: With `COc1ccc(OC)c(-c2nnc3ccc(-c4ccc(OC)c(O[C@@H]5CCOC5)c4)nn23)c1` as the compound, how does the Potency read?
A: 2.93 µM (active)

Q: For `COCCn1c2c([n+](Cc3cnccn3)c1C)C(=O)c1ccccc1C2=O`, which Potency is on record?
A: 0.0185 µM (active)

Q: For `CC1(C)O[C@@H]2C[C@@H]3[C@H]4C[C@@H](F)C5=CC(=O)C=C[C@]5(C)[C@@]4(F)[C@@H](O)C[C@]3(C)[C@]2(C(=O)CO)O1`, which Potency is on record?
A: 0.369 µM (active)

Q: With `CC(=O)Nc1nc(C)c(-c2ccc(Cl)c(S(=O)(=O)NCCO)c2)s1` as the compound, how does the Potency read?
A: 7.37 µM (active)

Q: Which Potency does the source give for `COC(=O)Nc1ccc(-c2nc(N3CCOCC3)c3cnn(C4CCN(Cc5cccnc5)CC4)c3n2)cc1` here?
A: 1.31 µM (active)

Q: For `CCC(=C(c1ccccc1)c1ccc(OCCN(C)C)cc1)c1ccccc1`, which Potency is on record?
A: 20.8 µM (active)

Q: Which Potency does the source give for `COc1cc2nccc(Oc3ccc(NC(=O)C4(C(=O)Nc5ccc(F)cc5)CC4)cc3)c2cc1OC` here?
A: 18.5 µM (active)

Q: Which Potency does the source give for `Cc1ccc(C(=O)Nc2cccc(C(F)(F)F)c2)cc1-c1ccc2nc(NCCN3CCOCC3)ncc2c1` here?
A: 6.57 µM (active)

Q: For `CC1(C)CCC(c2ccc(Cl)cc2)=C(CN2CCN(c3ccc(C(=O)NS(=O)(=O)c4ccc(N[C@H](CCN5CCOCC5)CSc5ccccc5)c(S(=O)(=O)C(F)(F)F)c4)cc3)CC2)C1`, which “activity change, negative = cytotoxicity” value is on record?
A: -91.3%

Q: For `Cc1c(NC(=O)OC[C@@H]2COCCN2)cn2ncnc(Nc3ccc4c(cnn4Cc4cccc(F)c4)c3)c12`, which Potency is on record?
A: 26.1 µM (active)

Q: With `Cc1ccc(-c2ncn(-c3ccc(Nc4nccc(-c5cccc(N6CCOCC6)c5)n4)cc3)n2)cn1` as the compound, how does the Potency read?
A: 0.135 µM (active)

Q: For `C=CC(=O)Nc1cc2c(Nc3ccc(F)c(Cl)c3)ncnc2cc1C#CC(C)(C)N1CCN(C)CC1`, which Potency is on record?
A: 3.02 µM (active)

Q: For `Cc1[nH]c2ccccc2c1CCNCc1ccc(C=CC(=O)NO)cc1`, which Potency is on record?
A: 0.117 µM (active)

Q: Which Potency does the source give for `C[C@@H](Oc1cc(-c2cnn(C3CCNCC3)c2)cnc1N)c1c(Cl)ccc(F)c1Cl` here?
A: 4.65 µM (active)

Q: Which “activity change, negative = cytotoxicity” value does the source give for `CC(C)c1cc(-c2n[nH]c(=O)n2-c2ccc3c(ccn3C)c2)c(O)cc1O` here?
A: -94.9%

Q: For `Cc1c(C)n(Cc2ccc(-c3ccccc3C(=O)O)cc2)c2ccc(C(=O)N[C@@H](C)c3ccc([N+](=O)[O-])cc3)cc12`, which “activity change, negative = cytotoxicity” value is on record?
A: 1.93%

Q: Which Potency does the source give for `Nc1ccccc1NC(=O)c1ccc(CNC(=O)OCc2cccnc2)cc1` here?
A: 3.02 µM (active)

Q: Which Potency does the source give for `COc1cccc(-c2ccc(NC(=O)C3=C(C(=O)O)CCC3)c(F)c2)c1` here?
A: 18.5 µM (active)

Q: For `Cc1cc(Nc2ncnc3ccc(-c4ccc(CNCCS(C)(=O)=O)o4)cc23)ccc1Oc1ccn2ncnc2c1`, which Potency is on record?
A: 18.5 µM (active)

Q: For `Cc1nc(N)ncc1-c1nc(N2CCOCC2)c2sc(C(C)(C)O)cc2n1`, which Potency is on record?
A: 2.33 µM (active)

Q: Which Potency does the source give for `CN(C)CC(C)(C)CNc1nn2c(-c3ccccc3)nnc2cc1C1CCC1` here?
A: 18.5 µM (active)

Q: With `Nc1ccccc1NC(=O)c1ccc(CNc2nccc(-c3cccnc3)n2)cc1` as the compound, how does the “activity change, negative = cytotoxicity” value read?
A: -95.6%

Q: For `Cc1ccc2nc(NC(=O)CSc3nc4c(c(=O)n3-c3ccccc3)SCC4)sc2c1`, which Potency is on record?
A: 8.27 µM (active)

Q: With `COc1cc(Nc2ncc(F)c(Nc3ccc4c(n3)N(COP(=O)(O)O)C(=O)C(C)(C)O4)n2)cc(OC)c1OC` as the compound, how does the Potency read?
A: 5.85 µM (active)

Q: For `Cc1cc(C(=O)N2CCN(c3cccc(Cl)c3)CC2)n(-c2ccccc2)n1`, which Potency is on record?
A: 2.61 µM (active)

Q: For `C=CC(=O)Nc1cccc(Oc2nc(Nc3ccc(N4CCN(C)CC4)cc3OC)ncc2Cl)c1`, which Potency is on record?
A: 14.7 µM (active)

Q: Which Potency does the source give for `C=C1C(=CC=C2CCC[C@]3(C)[C@@H]([C@H](C)C=C[C@H](C)C(C)C)CC[C@@H]23)C[C@@H](O)C[C@@H]1O` here?
A: 23.3 µM (active)

Q: Which Potency does the source give for `COc1ccc(F)c(F)c1C(=O)c1cnc(NC2CCN(S(C)(=O)=O)CC2)nc1N` here?
A: 2.08 µM (active)

Q: Which Potency does the source give for `Cc1ccc(C(=O)Nc2ccc(CN3CCN(C)CC3)c(C(F)(F)F)c2)cc1C#Cc1cnc2cccnn12` here?
A: 0.0037 µM (active)

Q: Which Potency does the source give for `Cc1cc(Nc2cc(N3CCN(C)CC3)nc(Sc3ccc(NC(=O)C4CC4)cc3)n2)n[nH]1` here?
A: 0.0928 µM (active)

Q: For `CC(C)(C)c1cnc(CSc2cnc(NC(=O)C3CCNCC3)s2)o1`, which Potency is on record?
A: 0.465 µM (active)

Q: With `Cc1ccc(NC(=O)C2(c3ccc4c(c3)OC(F)(F)O4)CC2)nc1-c1cccc(C(=O)O)c1` as the compound, how does the “activity change, negative = cytotoxicity” value read?
A: -0.513%

Q: Which Potency does the source give for `O=C(Nc1ncc(-c2cc(C(F)F)nn2-c2c(Cl)cccc2Cl)s1)C1CC1` here?
A: 0.369 µM (active)
